In PubChem BioAssay (NCI):
This is part of a sample that, as a whole, favours compounds with a hit. Of some 83,000 tested, about 20% had one in any assay.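 The test compound was applied at a single concentration to cells in 96-well plates for 48 hours, and percent growth was recorded.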 Values without a mark were called inactive. Activity calls are given as the source filed them. How the source made its calls: active means growth percent below 10; inactive means the rest.

Experiments:
Assay in all cases: NCI-60 one-dose screen, 48 h (100 = growth as untreated, 0 = no growth, -100 = all killed)
Conditions in all cases: 10 µM unless noted
HCT-15 colon = test system: HCT-15 colon
HT29 colon = test system: HT29 colon
SNB-75 CNS = test system: SNB-75 CNS
SNB-19 CNS = test system: SNB-19 CNS
U251 CNS = test system: U251 CNS
PC-3 prostate = test system: PC-3 prostate
SK-MEL-5 melanoma = test system: SK-MEL-5 melanoma
UACC-62 melanoma = test system: UACC-62 melanoma
LOX IMVI melanoma = test system: LOX IMVI melanoma
SK-MEL-28 melanoma = test system: SK-MEL-28 melanoma

Row | Structure (SMILES) | growth (HCT-15 colon) | growth (HT29 colon) | growth (SNB-75 CNS) | growth (SNB-19 CNS) | growth (U251 CNS) | growth (PC-3 prostate) | growth (SK-MEL-5 melanoma) | growth (UACC-62 melanoma) | growth (LOX IMVI melanoma) | growth (SK-MEL-28 melanoma)
1 | N#CC1=C(N2CCOCC2)NC2c3ccccc3Sc3ccccc3N2C1=N (centres undefined) | 104% | 104% | 94.1% | 107% | 98.7% | 88.8% | 90.3% | 87.4% | 94.2% | 93.9%
2 | Cc1ccc(S(=O)(=O)N/N=C2\CC3CCC2C3)cc1 (centres undefined) | 96% | 108% | 85.7% | 101% | 96.8% | 95.8% | 99.8% | 103% | 103% | 109%
3 | O=C(Nc1ccc(-n2cc(-c3ccncc3)c(-c3ccc(Cl)c(O)c3)n2)cc1)Nc1cc(C(F)(F)F)cc(C(F)(F)F)c1 | 15.6% | 0.312% (active) | -0.49% (active) | 27.1% | 15.8% | 4.61% (active) | -24.4% (active) | 5.53% (active) | 19.8% | 16.1%
4 | C=CCNC(=S)NNc1ccc([N+](=O)[O-])cn1 | 100% | 90.5% | 81.8% | 103% | 101% | 100% | 94.3% | 99.3% | 82% | 106%
5 | COc1ccc(-c2nc(Nc3nc4ccccc4[nH]3)nc(N)c2C#N)cc1 | 101% | 96% | 84.9% | 98.1% | 110% | 88.1% | 95.3% | 89.3% | 93.9% | 114%
6 | COC(=O)Nc1nc2ccc(C(=O)c3ccccc3N(C)C3COC3)cc2[nH]1 | 23.5% | 9.07% (active) | 16.4% | 37.8% | 21.4% | 23% | 22.6% | 27% | 30.8% | 63.6%
7 | COc1cc(/C(=C2/O[C@@H]([C@H]3COC(C)(C)O3)[C@H]3OC(C)(C)O[C@@H]23)c2ccc3c(c2)OCO3)cc(OC)c1OC | 91.3% | 68.4% | 51.8% | 75.7% | 47.1% | 82.9% | 71.2% | 76.1% | 47% | –
8 | Cc1c(CN(C)C)cc(C(C)C)cc1C(C)C | 113% | 86.4% | 96.7% | 102% | 100% | 109% | 104% | 106% | 98.7% | 107%
9 | CCOc1ccc2nc3ccc(Cl)cc3nc2c1 | 97.1% | 90.5% | 108% | 97.7% | 96.4% | 99.9% | 67.1% | 79.4% | 101% | 113%
10 | COc1ccc(/C=C(/C(=O)N2CCN(c3ccc(C)cc3)CC2)c2cc(OC)c(OC)c(OC)c2)cc1N | 11.8% | 3.34% (active) | 9.7% (active) | 33.6% | 22% | 9.56% (active) | -30.7% (active) | 40% | 22.2% | 54.3%
11 | CN(C)CCOC(=O)C(C)(C)C | 101% | 99.7% | 100% | 99.4% | 102% | 93.6% | 105% | 93.3% | 105% | 26%
12 | CCCCCCCCCCCCCCCCCC1=NCCN1CS(=O)(=O)O | 41% | 2.18% (active) | 60.9% | 80.4% | 64.5% | 39% | 87.3% | 88.9% | -2.88% (active) | 103%
13 | COc1ccccc1Nc1nnc(COc2ccc(CNC(=O)CCCC/C=C/C(C)C)cc2OC)o1 | 88.3% | 103% | 94.5% | 94.6% | 102% | 84.4% | 98% | 81.9% | 95.6% | 98.1%
14 | COc1cc(CNC(=O)CCCC/C=C/C(C)C)ccc1OCc1nnc(Nc2ccccc2F)o1 | 90.1% | 89.9% | 57.8% | 58.6% | 84% | 72.5% | 86.6% | 65.5% | 83.4% | 85.2%
15 | Nc1ccc(N=Nc2ccccc2)c2cc(S(=O)(=O)O)ccc12 | 104% | 94.6% | 82.5% | 101% | 101% | 96% | 107% | 103% | 97.7% | 118%
16 | CC(C)OC(=O)Nn1cnc2ccccc21 | 120% | 111% | 128% | 111% | 106% | 101% | 108% | 107% | 114% | 128%
17 | CCCCCCCCCCCCOC(=N)N(C)C | 96.7% | 102% | 85.8% | 96.1% | 94.8% | 91.4% | 109% | 93.9% | 74.2% | 106%
18 | CC(=O)c1cc(Nc2cc(C)nc(N)n2)cc(C(C)=O)c1 | 111% | 111% | 90.3% | 102% | 101% | 107% | 100% | 93.7% | 99.8% | 111%
19 | CCCCCCCCC(=O)Nc1ccc(O)cc1 | 94.6% | 94.2% | 76.8% | 112% | 91.4% | 83.2% | 96.7% | 92.1% | 84.8% | 99.7%
20 | COc1ccc(-c2nc(SCC(C)C)nc(Nc3ccc(C)cc3)c2C#N)cc1 | 84.8% | 82.9% | 60.6% | 78.4% | 21.2% | 86.1% | 86.1% | 102% | 73.9% | 94.6%
21 | CCOC(=O)c1cc(-c2ccc(OC)cc2)[nH]c1NNC(=O)CCOC | 111% | 112% | 106% | 103% | 101% | 93.2% | 99.3% | 93.6% | 94.8% | 114%
22 | CC1CCCCC[N+]12CCCC2 (centres undefined) | 95.6% | 107% | 95% | 106% | 85.3% | 93.4% | 99.5% | 103% | 95.8% | 109%
23 | CCOC(=O)C1=C(C(F)(F)F)NC(=S)NC1CN1C(=O)c2ccccc2C1=O (centres undefined) | 109% | 108% | 104% | 112% | 102% | 90.5% | 103% | 101% | 105% | 108%
24 | CC(=O)N(N=O)c1ccc([N+](=O)[O-])cc1Cl | 54.6% | 89.7% | 81.2% | 58.6% | 57.8% | 47.4% | 18.6% | 27.9% | 72.7% | 68.5%
25 | CC(=O)/C(=C/c1ccc(-c2ccccc2)cc1)C(=O)c1ccccc1 | 66.9% | 70.2% | 79.7% | 82.3% | 61% | 63.1% | 87.3% | 80.5% | 19.5% | 96.2%
26 | O=c1c2c(c3ccccc3n1-c1ccccc1)NC(=S)NC2c1ccc(Cl)cc1 (centres undefined) | 28.6% | 41.5% | 41% | 39.7% | 32.4% | -4.33% (active) | 1.08% (active) | 22.4% | 8.65% (active) | 48.2%
27 | COc1ccc(/C=C/C(=O)/C=C/c2cc3ccccc3[nH]c2=O)cc1 | 75.3% | 3.66% (active) | 61.6% | 79.6% | 13.7% | 52.4% | 86.7% | 53.5% | -21% (active) | 79.6%
28 | COc1cccc(CNC(=O)c2cccc(C3CC(=O)c4c(cc(OC)c(OC)c4OC)O3)c2)c1 (centres undefined) | 43.5% | 68% | 27.7% | 51.2% | 49.3% | 20.8% | 59.4% | 24.3% | 44.9% | 65.7%
